Screening data as filed in PubChem BioAssay.
PG9 binder: binders of HIV-1 gp120 antibody PG9, primary screen, biochemical, TR-FRET; TR-FRET gp120-PG9 antibody binding; inhibition, % at 6.7 µM; actives 0.43% (n = 360,000); in the data active = inhibition above about 8.5%
ABCB6 inh MLPCN: ABCB6 transporter inhibitors, primary screen, K562-ABCB6 cells, flow cytometry, MLPCN library; ATP-binding cassette sub-family B member 6 (Homo sapiens), Q9NP58; actives 0.19% (n = 360,000); K562-ABCB6 porphyrin accumulation, 1 h; stronger effect = lower value; fluorescence ratio to DMSO, % at 10 µM;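 active = fluorescence ratio to DMSO below 75%, the collection mean minus 3 SD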;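 note: signal is porphyrin accumulated inside mitochondria; 100% equals median channel fluorescence of DMSO control wells; lower ratio means ABCB6 inhibition with less porphyrin fluorescence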
Target sequence (Q9NP58 whole entry, looked up): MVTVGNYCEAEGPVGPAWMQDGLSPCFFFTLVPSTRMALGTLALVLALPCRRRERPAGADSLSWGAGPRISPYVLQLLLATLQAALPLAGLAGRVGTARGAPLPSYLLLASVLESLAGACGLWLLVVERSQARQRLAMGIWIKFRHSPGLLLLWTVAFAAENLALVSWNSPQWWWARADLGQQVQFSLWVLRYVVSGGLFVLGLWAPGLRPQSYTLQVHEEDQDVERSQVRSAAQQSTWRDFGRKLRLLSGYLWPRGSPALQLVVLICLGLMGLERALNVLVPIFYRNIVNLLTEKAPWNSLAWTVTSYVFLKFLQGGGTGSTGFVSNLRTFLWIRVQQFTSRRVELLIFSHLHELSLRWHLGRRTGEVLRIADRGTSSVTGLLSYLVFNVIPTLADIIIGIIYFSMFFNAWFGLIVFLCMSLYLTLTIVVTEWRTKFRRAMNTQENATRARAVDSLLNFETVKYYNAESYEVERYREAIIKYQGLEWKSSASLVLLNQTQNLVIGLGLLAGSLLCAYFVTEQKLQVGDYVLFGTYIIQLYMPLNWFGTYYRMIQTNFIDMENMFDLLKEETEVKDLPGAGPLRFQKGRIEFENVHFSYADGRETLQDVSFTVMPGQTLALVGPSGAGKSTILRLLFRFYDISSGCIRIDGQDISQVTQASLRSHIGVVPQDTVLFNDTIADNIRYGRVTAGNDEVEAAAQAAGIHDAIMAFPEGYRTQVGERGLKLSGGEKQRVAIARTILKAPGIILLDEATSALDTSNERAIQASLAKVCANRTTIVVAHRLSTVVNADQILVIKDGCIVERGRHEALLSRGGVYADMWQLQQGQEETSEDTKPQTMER
rCAG RNA binder: binders of r(CAG) RNA repeats, primary screen, biochemical, fluorescence. r(CAG) RNA repeat, TO-PRO-1 dye displacement fluorescence. actives 1.3% (n = 370,000). inhibition, % at 3 µM;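 active = inhibition above the plate cutoff, the mean of all test compounds on that plate plus 3 SD, cut at about 35% in these data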;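 note: 0% = DMSO alone and 100% = 100 µM mitoxantrone as full dye displacement; higher means more dye released from RNA so lower well fluorescence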
Exocytosis inh: LAMP-1 surface exposure blockers, TALL-104 cells – cell-based, flow cytometry, MLPCN library, primary screen. TALL-104 LAMP-1 surface exposure; cells stimulated with thapsigargin and PMA. inhibition, % at 10 µM. actives 0.66% (n = 360,000). AID 651702, 2012;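 active = inhibition above about 55%, limit read from the data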
rCAG bind conf: small molecules binding CAG repeat RNA – biochemical, fluorescence, confirmation; AID 652065, 2013; r(CAG) RNA repeat, TO-PRO-1 dye displacement fluorescence; inhibition, % at 3 µM; actives 70% (n = 4,300); shares compounds with rCAG RNA binder;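 active = inhibition above a per-plate cutoff, the mean inhibition of sample wells plus 3 SD, cut at about 35% in these data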;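 note: loss of TO-PRO-1 fluorescence as compound displaces dye from 1x1 AA loop RNA; 0% = DMSO only wells and 100% = 100 µM mitoxantrone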
DNA CAG counter: displacement of TO-PRO-1 from CAG DNA duplex, counter-screen for rCAG RNA repeat binder project, biochemical, fluorescence, TO-PRO-1 dye, d(CAG) DNA oligo; AID 652068, 2013; d(CAG) DNA oligo TO-PRO-1 dye displacement; actives 94% (n = 4,300); inhibition, % at 3 µM; shares compounds with rCAG RNA binder;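 active = inhibition above its plate's cutoff, the mean test-well inhibition plus 3 SD, cut at about 4.8% in these data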;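 note: 0% = DNA dye mix with DMSO and 100% = 100 µM mitoxantrone; hits displace the dye from DNA and so lower well fluorescence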
The depositor's hits bear a star; nt = no result given. This is a sample that favours compounds with a hit; in the whole collection about 2.5% have one here.

SMILES | PG9 binder | ABCB6 inh MLPCN | rCAG RNA binder | Exocytosis inh | rCAG bind conf | DNA CAG counter
O=C(CSc1nc2ccccc2c(=O)n1-c1ccc(Cl)cc1)NNC(=S)Nc1ccccc1 | nt | nt | 49* | nt | 38* | 17*
Cc1noc(NS(=O)(=O)c2ccc(NC(=O)c3ccc(N(C)C)cc3)cc2)c1C | -4 | 100 | 16 | 1 | nt | nt
CCS(=O)(=O)C1=NN2C(=N)/C(=C\c3ccc(SCc4ccco4)o3)C(=O)N=C2S1 | -3 | 101 | 85* | 3 | 89* | 70*
COCCn1c(SCC(=O)NC2CC2)nnc1-c1ccc(Cl)cc1 | 1 | 96 | 0 | 8 | nt | nt
O=C(CCN1C(=O)/C(=C/c2cccs2)SC1=S)Nc1cccc(C(=O)O)c1 | -2 | 105 | 60* | 2 | 52* | 18*
Cc1sc2ncnc(Nc3ccc(N4CCOCC4)cc3)c2c1-c1ccccc1 | -1 | 91 | 0 | -3 | nt | nt
CC(=O)c1ccc(NC(=O)CSC2=NS(=O)(=O)c3cc(Cl)ccc3N2)cc1 | 0 | 97 | 61* | 0 | 44* | 14*
Cc1cc(/C=C2/C(=N)N3C(=NC2=O)SN=C3S(C)(=O)=O)c(C)n1-c1ccc(F)cc1 | -2 | 101 | 69* | -1 | 79* | 47*
COc1ccc2oc(/C=C/N(C)C)c(C(=O)c3ccc(Cl)cc3)c2c1 | 0 | 104 | 40* | -1 | 11 | 9.7*
CC(=O)N1CCN(C(=O)c2ccc(OC3CCN(Cc4ccccn4)CC3)cc2)CC1 | -2 | 101 | -8 | 10 | nt | nt
COc1cc(C=Nn2c(-c3cc(-c4ccccc4)n[nH]3)n[nH]c2=S)ccc1OC(C)=O | nt | nt | 58* | nt | 44* | 13*
Cc1ccc(N2C(=O)/C(=C/c3ccco3)SC2=S)cc1 | -2 | 107 | 44* | 3 | 10 | 5.7*
COC(=O)C1=C(C)N(Cc2ccc(C(F)(F)F)cc2)C(=NCc2ccccc2)NC1c1ccc(C(F)(F)F)cc1 (stereo unspecified) | 0 | nt | 8 | nt | nt | nt
O=c1[nH]c(-c2ccc(F)cc2)nc2c1sc(=S)n2-c1ccccc1 | -1 | 98 | 6 | -1 | nt | nt
CCOC(=O)c1cc(-c2ccccc2)nc2c(O)cccc12 | 1 | 100 | 3 | -1 | nt | nt
CCN(CC)c1ccc2cc(-c3nc4ccccc4[nH]3)c(=O)oc2c1 | nt | 707 | nt | 14 | nt | nt
N#C/C(=N\Nc1ccc(Cl)cc1)C(=O)c1ccsc1 | -2 | 92 | 47* | 7 | 40* | 8.1*
CCNc1ccccc(C(=O)/C=C/c2ccc3c(c2)OCO3)c1=O | 0 | 133 | 34 | 3 | nt | nt
CC(C)OP(=O)(OC(C)C)C1(NS(=O)(=O)c2ccc(Cl)cc2)C=C(Cl)C(=O)C(Cl)=C1 | 1 | 104 | 40* | 1 | 27 | 5.9*
COc1ccc(S(=O)(=O)N2CCN(C(=O)c3ccc4ccccc4n3)CC2)cc1 | 1 | 101 | 6 | 2 | nt | nt
O=C(N/N=C/c1ccco1)c1cc(-c2cccc3ccccc23)n[nH]1 | 0 | 98 | 13 | -2 | nt | nt
COc1ccc(-c2nc3c(c(SCC(=O)Nc4cccc(O)c4)n2)Cc2c(CO)cnc(C)c2O3)cc1 | -3 | 95 | 58* | 6 | 25 | 16*
Cc1cc(F)ccc1S(=O)(=O)Nc1ccccc1C(=O)Nc1ccc2[nH]c(=O)[nH]c2c1 | -1 | 91 | 61* | -3 | 63* | 26*
COc1cc(NS(=O)(=O)c2ccc(NC(=O)COc3ccccc3Cl)cc2)nc(OC)n1 | -1 | nt | 65* | nt | 38* | 12*
COc1cccc(CNC(=O)[C@H]2CCCN2C(=O)[C@H]2CCCN2C(=O)c2ccccc2)c1 | 0 | nt | 1 | nt | nt | nt
